{"source": "PubChem BioAssay (NCATS)", "key": {"[1]": {"assay": "Primary qHTS for inhibitors of nuclear receptor binding SET domain protein 2 (NSD2) in an isogenic RCH-ACV NSD2 p.E1099K mutant (9B) (AID 1645876)", "conditions": "RCH-ACV NSD2 E1099K (9B) viability, CellTiter-Glo, 72 h; series mostly up to 44.9 µM"}, "[2]": {"assay": "Primary qHTS for inhibitors of nuclear receptor binding SET domain protein 2 (NSD2) in an RCH-ACV wild type WT cells (2C) (AID 1645877)", "conditions": "RCH-ACV NSD2 WT (2C) viability, CellTiter-Glo, 72 h; series mostly up to 44.9 µM"}}, "note": "Results filed as inconclusive are left out. Where a call stands in place of a potency, no number is given. Calls of active or inactive are those of the source. Calls come from the whole dose curve; as a rule, active = well fitted curve in the direction sought with a large enough effect; inconclusive = small, poorly fitted or top-dose-only effect, or another doubt; inactive = no such curve, though single readings can be large; an effect the other way counts as inactive or inconclusive. Note: nearly all actives have a fitted effect of over 70% in size.", "data": [{"smiles": "CC1=CC[C@]2(C(=O)O[C@@H]3O[C@H](CO[C@@H]4O[C@H](CO)[C@@H](O[C@@H]5O[C@@H](C)[C@H](O)[C@@H](O)[C@H]5O)[C@H](O)[C@H]4O)[C@@H](O)[C@H](O)[C@H]3O)CC[C@]3(C)C(CCC4[C@@]5(C)C[C@@H](O)[C@H](O)[C@@](C)(CO)C5CC[C@]43C)C2C1C", "note": "(stereo partly drawn)", "values": [{"measurement": "outcome", "setting": "[1]", "result": "inactive [at 9.23 µM]"}, {"measurement": "outcome", "setting": "[2]", "result": "inactive [at 9.23 µM]"}]}, {"smiles": "C=CC(C)(C)O[C@@H]1O[C@H](CO[C@@H]2OC[C@](O)(CO)[C@H]2O)[C@@H](O)[C@H](O)[C@H]1O", "values": [{"measurement": "Potency", "setting": "[1]", "result": "inactive"}, {"measurement": "Potency", "setting": "[2]", "result": "inactive"}]}, {"smiles": "O=C(/C=C/c1ccc(O)cc1)OC[C@H]1O[C@@H](OC(=O)/C=C/c2ccccc2)[C@H](O)[C@@H](O)[C@@H]1O", "values": [{"measurement": "Potency", "setting": "[1]", "result": "inactive"}, {"measurement": "Potency", "setting": "[2]", "result": "inactive"}]}, {"smiles": "COC1CCCC/C(C)=C/C2C=C(C)C(C)C3C(CC(C)C)NC(=O)C23C(=O)C1", "note": "(stereo not drawn)", "values": [{"measurement": "Potency", "setting": "[1]", "result": "inactive"}, {"measurement": "Potency", "setting": "[2]", "result": "inactive"}]}, {"smiles": "C=CC1C(O[C@@H]2O[C@H](CO)[C@@H](O)[C@H](O)[C@H]2O)OC=C(C(=O)OC)C1CC(=O)O", "note": "(stereo partly drawn)", "values": [{"measurement": "Potency", "setting": "[1]", "result": "inactive"}, {"measurement": "Potency", "setting": "[2]", "result": "inactive"}]}, {"smiles": "C=C1CCC2C(C)(CO[C@@H]3O[C@H](CO)[C@@H](O)[C@H](O)[C@H]3O)C(O)CCC2(C)C1C(=O)CC1=CCOC1=O", "note": "(stereo partly drawn)", "values": [{"measurement": "Potency", "setting": "[1]", "result": "inactive"}, {"measurement": "Potency", "setting": "[2]", "result": "inactive"}]}, {"smiles": "C=CC1C(O[C@@H]2O[C@H](CO)[C@@H](O)[C@H](O)[C@H]2O)OC=C(C(=O)OC)C1Cc1nccc2c1[nH]c1ccccc12", "note": "(stereo partly drawn)", "values": [{"measurement": "Potency", "setting": "[1]", "result": "inactive"}, {"measurement": "Potency", "setting": "[2]", "result": "inactive"}]}, {"smiles": "CC12CCC3C(C)(C)C(O)CCC3(C)C1Cc1c(oc(C(=O)O)cc1=O)O2", "note": "(stereo not drawn)", "values": [{"measurement": "Potency", "setting": "[1]", "result": "inactive"}, {"measurement": "Potency", "setting": "[2]", "result": "inactive"}]}, {"smiles": "COC1(CC(C)C)NC(=O)C(O)(Cc2ccccc2)NC1=O", "note": "(stereo not drawn)", "values": [{"measurement": "Potency", "setting": "[1]", "result": "inactive"}, {"measurement": "Potency", "setting": "[2]", "result": "inactive"}]}]}
